Results: ChEMBL document CHEMBL4513216, “Probing the Open Global Health Chemical Diversity Library for Multistage-Active Starting Points for Next-Generation Antimalarials” (ACS Infect Dis, 2020)
Out of some 69,000 compounds screened, about 8,600 (12%) showed an effect of 50% or more. This excerpt belongs to a sample that is enriched for strong results.

Test system: Plasmodium berghei
Experiment: Screen against P. berghei liver stage (PbLuc), transformed with Luciferase, at 10uM
Assay type: functional, HepG2
Details: tested at 10 uM

SMILES | INHIBITION
CCOc1ncccc1NC(=O)N1CCN(c2cccc(C)c2C)CC1 | 90.4%
Cc1cc(C)cc(NC(=O)N(CCC#N)CCCN(C)C)c1 | 52.6%
COc1ccccc1OCC(=O)N1C[C@@H]2CN(C)CCO[C@@H]2C1 | 55.6%
Cc1cc(CN2CCCC2)cc(Oc2ccc(C(F)(F)F)cn2)c1 | 61.9%
Cc1nc(CN2CCCN(CCOc3cccc(C#N)c3)CC2)no1 | 20.1%
CCCc1noc(CCC(=O)N2CCCC(c3ccn[nH]3)C2)n1 (stereo unspecified) | 16.8%
Cc1ccc2nc(CSCC(=O)Nc3nnc(C(C)C)s3)cc(=O)n2c1 | 50.2%
COCCCC1CCCCN1Cc1cn2cc(C)ccc2n1 (stereo unspecified) | -17.2%
NCCn1nc(C2CCN(C(=O)Cc3ccccc3)C2)c2nccnc21 (stereo unspecified) | 30.4%
CCCS(=O)(=O)N1CCN(c2cc(-n3nc(C)cc3C)nc(C)n2)CC1 | 0.139%
CN1CCN(Cc2cnc3n2CCN(CCc2ccccc2)C3)CC1 | -18.2%
CN(C)c1nc2c(c(=O)[nH]1)Cc1ccccc1OC2 | 54.4%
CCc1nnc2n1CCN(C(C(=O)N(CC)CC)c1ccccc1)C2 (stereo unspecified) | 19.4%
O=S(=O)(Cc1ccccc1F)NCCCN1CCCCC1 | 36.3%
COCCN1CCCn2cnc(CN(C)C(C)C)c2C1 | 21.7%
Cc1noc([C@@H]2CCO[C@@H]3CCN(Cc4cccs4)C[C@@H]32)n1 | 24.1%
CN1CCOC(CNC(=O)C2(c3cccc(Cl)c3)CC2)C1 (stereo unspecified) | 0.348%
CC(=O)N1CC(=O)N(c2cnn(C)c2)CC12CCN(CC1CC1)C2 (stereo unspecified) | 30.1%
COc1ccnc(N2CCC(OCCN3CCCCC3)C2)n1 (stereo unspecified) | 42.4%
CCOC(=O)c1ccc(S(=O)(=O)NCC(CC)N2CCCC2)cc1 (stereo unspecified) | -9.2%
C[C@H]1CN(C(=O)c2cscn2)C[C@@]12CCN(c1ccsc1)C2=O | 47.4%
Cc1cnc(C(=O)N2CCC3(CCN3Cc3ccc(F)cc3)C2)cn1 (stereo unspecified) | 53.9%

SMILES | INHIBITION
CCn1cc(NC(=O)C2CCN(Cc3noc(C4CC4)n3)CC2)cn1 | 18.2%
COCCC(=O)N1CCn2c(COCC3CC3)cnc2C1C (stereo unspecified) | 51.2%
CN(C)C(=O)N1C[C@H]2CN(Cc3cccc(F)c3)C(=O)[C@H]2C1 | 33%
COC(=O)c1ccccc1NC(=O)c1c(C)cn(C)c1CC(=O)O | 19.2%
O=C1CCC2(CCC(NC3CCOC3)CC2)N1Cc1ccncc1 (stereo unspecified) | 3.81%
CCc1c(NCc2ccc(F)cc2)cnn1CC(C)C | 22.6%
Cc1noc(C)c1C(=O)N[C@@H]1CCC[C@@H](Oc2ccccc2)[C@@H]1O | 17.39%
CC(C)NC(=O)c1nc(Cn2c(C(F)(F)F)nc3ccccc32)no1 | 43.9%
CCS(=O)(=O)N1Cc2ccnn2CC(c2nc(C)no2)C1 (stereo unspecified) | -5.63%
CCn1nc(C)c(NC(=O)CN2CCC(c3ccccc3Cl)C2)c1C (stereo unspecified) | 48.2%
CC(C)n1nc2c(cc1=O)CN(CCCN1CCCC1=O)CC2 | 11.9%
COCCCNC(=O)Cc1cc(-c2ccc(Cl)cc2)on1 | 53.7%
COc1ccc(C)cc1NC(=O)CNc1ccn(CC(N)=O)n1 | -41.6%
COc1ccccc1CN1CCC(c2nccc(C)n2)C1 (stereo unspecified) | 38.3%
CC(C)C(=O)NC1CCCN(C(=O)c2cc3ccccc3cc2O)C1 (stereo unspecified) | -13.3%
COc1ccccc1NC(=O)CSC1CCc2ccccc2NC1=O (stereo unspecified) | 10.8%
CCOCCNC(=O)c1ccc(OC)cc1I | 14.4%
Cc1cnn(CC2CN(CC(=O)Nc3c(C)nn(C)c3C)CCO2)c1 (stereo unspecified) | 26.4%
c1cc(CNCC2Cn3nncc3CO2)ccn1 (stereo unspecified) | 29.8%
CCn1ccnc1CN1CCN(C(C)C(=O)NCC(F)(F)F)CC1 (stereo unspecified) | 19.7%
O=C(c1ccc(Cl)s1)N1CCC2(CNS(=O)(=O)c3cnccc3O2)C1 (stereo unspecified) | 21.7%
O=C(c1n[nH]cc1Cl)N1CCOCC1 | 39.1%

SMILES | INHIBITION
CN(C)C(=O)CCCS(=O)(=O)Cc1cc(Cl)c2c(c1)OCO2 | 30.6%
Cc1ccc(S(=O)(=O)NC(C)C#N)cc1Br (stereo unspecified) | 4.95%
Cc1nc(C)n(CC2CCCN2c2ncnc3sccc23)n1 (stereo unspecified) | -3.81%
c1cc(CNCc2ccnc(N3CCOCC3)c2)c2c(c1)OCCO2 | 9.48%
CCOC(=O)C1CCN(C(=O)CN2CCCC2c2cc(C)no2)CC1 (stereo unspecified) | -15.1%
CC(C)CC1SCC(=O)Nc2c1cnn2-c1ccccc1F (stereo unspecified) | 13%
Cc1cc(NC(=O)NCC(CC(C)C)N2CCOCC2)n(C)n1 (stereo unspecified) | -0.113%
Cn1ncc(N2CCOC(CCNC(=O)NC(C)(C)C)C2)cc1=O (stereo unspecified) | 71.2%
N#Cc1c(F)cccc1N1CCCC(C(=O)Nc2nccs2)C1 (stereo unspecified) | -1.85%
CCc1nccn1C1CCCN(C(=O)c2cnn(C)c2C2CC2)C1 (stereo unspecified) | 44.8%
CN1CCCc2cc(CNC(=O)c3cccnc3O)ccc21 | -18.8%
CC1(C2CCN(CC(N)=O)CC2)CN(Cc2ccccc2)C(=O)CO1 (stereo unspecified) | 0.301%
CCn1nc(C)cc1C(=O)N1C[C@H]2CCC[C@@]2(COc2ccccn2)C1 | -36.9%
CCC1CN(CCCNS(C)(=O)=O)c2ccccc2O1 (stereo unspecified) | 50.1%
OC1CCN(C2CCN(Cc3cnc(-c4cccs4)nc3)CC2)CC1 | 25.1%
CCS(=O)(=O)N1CCOCC2(CCN(c3ccccn3)C2)C1 (stereo unspecified) | 11.4%
CC(C)n1cc(CN2CCCN(C(=O)C(C)n3cncn3)CC2)cn1 (stereo unspecified) | 26.4%
CCOc1c(Br)cc(CNCCc2nnc3n2CCCCC3)cc1OC | 55.4%
Cc1cnc(-c2nc(C3CCN(Cc4ccccc4C)CC3)no2)cn1 | 19.36%
Cc1ccc(N2CCC3(CC2)CNC(=O)CO3)nn1 | 21.7%
CCNc1ccnc(NC2CCN(S(C)(=O)=O)CC2)n1 | 72.3%
Cc1oc(-c2nc(C#N)c(NCC(C)C)o2)cc1S(=O)(=O)N1CCCC1 | 22.6%
